Inconclusive results are not listed. Active and inactive are the calls of the source. Rule for the calls, unless noted: active = hit-call score of the fitted dose curve at least 0.9, where 1 is the maximum; inactive = score below 0.9.
Key:
[1] = biological target: CCAAT/enhancer-binding protein beta (Homo sapiens) (UniProt P17676); test: ATG_C_EBP_CIS: Attagene CIS-FACTORIAL HepG2 Assay for human CCAAT/Enhancer Binding Protein (C/EBP) beta (AID 2282927); conditions: HepG2 Attagene cis-factorial transcription factor reporter; actives raise or lower the signal
CCAAT/enhancer-binding protein beta (Homo sapiens), sequence (P17676 whole entry, looked up): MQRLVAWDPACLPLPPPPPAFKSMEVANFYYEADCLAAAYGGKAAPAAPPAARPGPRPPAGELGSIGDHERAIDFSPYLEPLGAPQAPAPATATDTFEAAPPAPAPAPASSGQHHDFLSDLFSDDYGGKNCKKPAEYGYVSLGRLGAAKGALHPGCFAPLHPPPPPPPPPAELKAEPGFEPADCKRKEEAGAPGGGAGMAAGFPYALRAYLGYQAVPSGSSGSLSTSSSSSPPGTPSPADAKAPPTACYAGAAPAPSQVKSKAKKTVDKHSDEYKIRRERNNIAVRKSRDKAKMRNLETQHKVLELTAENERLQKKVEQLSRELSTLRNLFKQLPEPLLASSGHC
Outline: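 Changes in reporter mRNA, rather than exogenous chimeric receptor activity, reflect native C/EBP signalling in transfected HepG2 cells dosed for 24 h; transcripts are detected by RT-PCR and capillary electrophoresis.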

[2] = biological target: Transcription factor E2F1 (Homo sapiens) (UniProt Q01094); test: ATG_E2F_CIS: Attagene CIS-FACTORIAL HepG2 Assay for human E2F Transcription Factor 1 (AID 2282935); conditions: HepG2 Attagene cis-reporter, E2F reporter RNA transcripts; actives raise or lower the signal
Transcription factor E2F1 (Homo sapiens), sequence (Q01094 whole entry, looked up): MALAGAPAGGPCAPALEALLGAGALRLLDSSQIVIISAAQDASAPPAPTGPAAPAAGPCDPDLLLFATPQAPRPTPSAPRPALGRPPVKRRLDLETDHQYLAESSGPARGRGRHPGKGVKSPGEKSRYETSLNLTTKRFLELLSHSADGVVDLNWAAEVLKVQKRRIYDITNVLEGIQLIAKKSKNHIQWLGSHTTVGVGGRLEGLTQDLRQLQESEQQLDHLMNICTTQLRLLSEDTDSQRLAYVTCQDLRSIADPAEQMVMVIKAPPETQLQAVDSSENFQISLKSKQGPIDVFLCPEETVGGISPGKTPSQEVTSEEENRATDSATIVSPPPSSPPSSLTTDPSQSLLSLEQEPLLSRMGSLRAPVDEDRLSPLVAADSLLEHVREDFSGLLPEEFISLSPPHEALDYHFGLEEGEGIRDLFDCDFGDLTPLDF
Outline: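 Fluorescent RT-PCR products, digested with HpaI for 2 h at 37 C, are separated by capillary electrophoresis. Source RNA comes from transfected HepG2 cultures treated for 24 h.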

[3] = ATG_GATA_CIS: Attagene CIS-FACTORIAL HepG2 Assay for human GATA Binding Protein (AID 2282944); conditions: HepG2 GATA cis-element reporter, Attagene multiplex mRNA; actives raise or lower the signal
Outline: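 Transient MRTU transfection, HepG2, 24 h compound exposure. Total RNA → oligo(dT) RT → PCR → 6-FAM primer extension → HpaI cut → CE. Bidirectional fit vs DMSO.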

[4] = biological target: Hypoxia-inducible factor 1-alpha (Homo sapiens) (UniProt Q16665); test: ATG_HIF1a_CIS: Attagene CIS-FACTORIAL HepG2 Assay for human Hypoxia Inducible Factor 1 (HIF1A) (AID 2282951); conditions: HepG2 Attagene cis-factorial HIF1a reporter transcription; actives raise or lower the signal
Hypoxia-inducible factor 1-alpha (Homo sapiens), sequence (Q16665 whole entry, looked up): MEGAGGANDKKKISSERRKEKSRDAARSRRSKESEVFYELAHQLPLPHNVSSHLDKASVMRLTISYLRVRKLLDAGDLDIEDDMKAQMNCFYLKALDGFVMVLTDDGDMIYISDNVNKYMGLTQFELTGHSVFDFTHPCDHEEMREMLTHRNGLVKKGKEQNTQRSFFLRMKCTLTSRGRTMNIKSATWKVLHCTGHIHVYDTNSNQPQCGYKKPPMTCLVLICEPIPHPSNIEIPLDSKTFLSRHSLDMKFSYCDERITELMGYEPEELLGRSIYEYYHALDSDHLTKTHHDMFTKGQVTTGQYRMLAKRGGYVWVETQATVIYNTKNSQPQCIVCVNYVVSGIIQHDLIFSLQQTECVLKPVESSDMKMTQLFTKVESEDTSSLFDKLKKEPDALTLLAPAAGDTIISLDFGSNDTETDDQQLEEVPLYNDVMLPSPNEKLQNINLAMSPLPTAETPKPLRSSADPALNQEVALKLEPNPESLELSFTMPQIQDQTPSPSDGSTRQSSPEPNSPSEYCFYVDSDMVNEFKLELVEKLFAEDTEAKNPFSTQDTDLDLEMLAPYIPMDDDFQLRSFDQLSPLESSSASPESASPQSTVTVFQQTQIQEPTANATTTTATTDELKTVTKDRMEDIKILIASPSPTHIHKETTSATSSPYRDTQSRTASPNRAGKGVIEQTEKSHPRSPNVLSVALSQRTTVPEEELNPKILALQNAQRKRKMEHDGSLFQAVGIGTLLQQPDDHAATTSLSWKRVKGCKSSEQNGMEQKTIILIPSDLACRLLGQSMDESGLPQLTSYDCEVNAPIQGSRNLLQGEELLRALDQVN
Outline: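 Cis-element reporter constructs were transiently transfected into HepG2 cells, which were treated for 24 h; reporter RNA was reverse-transcribed, amplified, labelled and resolved by capillary electrophoresis.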

[5] = biological target: Hepatocyte nuclear factor 6 (Homo sapiens) (UniProt Q9UBC0); test: ATG_HNF6_CIS: Attagene CIS-FACTORIAL HepG2 Assay for human Hepatocyte Nuclear Factor 6 (HNF6) (AID 2282952); conditions: HepG2 Attagene cis-factorial HNF6 reporter transcription; actives raise or lower the signal
Hepatocyte nuclear factor 6 (Homo sapiens), sequence (Q9UBC0 whole entry, looked up, the tested form may be a part): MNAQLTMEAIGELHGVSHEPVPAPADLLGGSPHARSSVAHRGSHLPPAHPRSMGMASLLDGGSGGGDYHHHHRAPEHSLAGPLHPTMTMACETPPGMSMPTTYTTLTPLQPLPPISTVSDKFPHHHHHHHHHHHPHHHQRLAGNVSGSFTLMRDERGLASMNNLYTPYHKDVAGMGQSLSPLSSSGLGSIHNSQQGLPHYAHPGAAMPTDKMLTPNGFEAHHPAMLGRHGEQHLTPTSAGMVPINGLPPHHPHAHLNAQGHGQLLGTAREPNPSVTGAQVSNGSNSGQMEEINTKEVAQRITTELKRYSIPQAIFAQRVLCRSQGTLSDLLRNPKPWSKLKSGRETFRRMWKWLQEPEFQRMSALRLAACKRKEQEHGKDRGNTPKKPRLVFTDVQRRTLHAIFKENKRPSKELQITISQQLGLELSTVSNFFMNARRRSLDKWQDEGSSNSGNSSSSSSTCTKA
Outline: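 Readout: fluorescent reporter-transcript fragments resolved by capillary electrophoresis after RT-PCR, reflecting endogenous factor activity in transfected HepG2. Exposure 24 h. Gain or loss of signal fitted bidirectionally against DMSO.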

[6] = biological target: Heat shock factor protein 1 (Homo sapiens) (UniProt Q00613); test: ATG_HSE_CIS: Attagene CIS-FACTORIAL HepG2 Assay for human Heat Shock Transcription Factor 1 (HSE) (AID 2282953); conditions: HepG2 HSE cis-reporter, Attagene RNA transcription; actives raise or lower the signal
Heat shock factor protein 1 (Homo sapiens), sequence (Q00613 whole entry, looked up): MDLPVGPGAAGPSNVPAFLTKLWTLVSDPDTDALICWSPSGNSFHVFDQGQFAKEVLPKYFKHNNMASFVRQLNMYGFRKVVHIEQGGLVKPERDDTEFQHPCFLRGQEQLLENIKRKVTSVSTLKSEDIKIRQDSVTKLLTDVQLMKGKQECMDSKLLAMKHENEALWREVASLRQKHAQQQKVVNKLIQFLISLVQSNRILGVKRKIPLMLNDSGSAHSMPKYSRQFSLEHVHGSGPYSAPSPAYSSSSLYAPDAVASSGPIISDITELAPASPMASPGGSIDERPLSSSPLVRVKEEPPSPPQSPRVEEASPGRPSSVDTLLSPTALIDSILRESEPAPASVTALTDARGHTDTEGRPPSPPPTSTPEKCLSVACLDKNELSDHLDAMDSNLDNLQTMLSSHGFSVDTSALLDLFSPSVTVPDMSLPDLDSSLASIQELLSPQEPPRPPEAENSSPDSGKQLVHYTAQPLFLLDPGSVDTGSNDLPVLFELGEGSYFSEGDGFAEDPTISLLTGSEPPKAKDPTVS
Outline: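 HepG2, transient MRTU transfection, cis-promoter reporters (endogenous TF activity). 24 h compound. RNA → oligo(dT) RT → PCR → 6-FAM primer extension → HpaI cut → CE. Bidirectional fit vs DMSO.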

[7] = ATG_PXRE_CIS: Attagene CIS-FACTORIAL HepG2 Assay for human Pregnane X Receptor Element (PXRE) (AID 2282957); conditions: HepG2 Attagene CIS-FACTORIAL PXRE reporter, mRNA; actives raise or lower the signal
Outline: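 Read-out: fluorescence of reporter-specific RT-PCR products resolved by capillary electrophoresis, fitted bidirectionally relative to DMSO. Human HepG2 liver cells carried transfected cis-promoter reporter units and were exposed to chemicals for 24 h.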

[8] = ATG_Sox_CIS: Attagene CIS-FACTORIAL HepG2 Assay for human SRY-box transcription factor (SOX) (AID 2282960); conditions: HepG2 Attagene cis-factorial SOX reporter, mRNA; actives raise or lower the signal
Outline: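 Fluorescence-labelled cDNA fragments from reporter transcripts, sized by CE, give the signal. Cells: HepG2, transiently transfected with cis-regulated reporter units. Exposure 24 h; DMSO negative control; bidirectional curve fitting.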

[9] = ATG_TAL_CIS: Attagene CIS-FACTORIAL HepG2 Assay for human TAL Basal Promoter (AID 2282966); conditions: HepG2 Attagene cis-factorial TAL promoter reporter; actives raise or lower the signal;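 note: background control endpoint measuring basal TAL promoter reporter mRNA not a specific factor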
Outline: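 HepG2, transient MRTU transfection, 24 h compound exposure; RNA → oligo(dT) RT → PCR → 6-FAM primer extension → HpaI digest → CE fluorescence. Bidirectional curve fit vs DMSO. Background-control readout.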

[10] = biological target: X-box-binding protein 1 (Homo sapiens) (UniProt P17861); test: ATG_Xbp1_CIS: Attagene CIS-FACTORIAL HepG2 Assay for human X-box Binding Protein 1 (XBP1) (AID 2282972); conditions: HepG2 XBP1 cis-element reporter, Attagene multiplex; actives raise or lower the signal
X-box-binding protein 1 (Homo sapiens), sequence (P17861 whole entry, looked up): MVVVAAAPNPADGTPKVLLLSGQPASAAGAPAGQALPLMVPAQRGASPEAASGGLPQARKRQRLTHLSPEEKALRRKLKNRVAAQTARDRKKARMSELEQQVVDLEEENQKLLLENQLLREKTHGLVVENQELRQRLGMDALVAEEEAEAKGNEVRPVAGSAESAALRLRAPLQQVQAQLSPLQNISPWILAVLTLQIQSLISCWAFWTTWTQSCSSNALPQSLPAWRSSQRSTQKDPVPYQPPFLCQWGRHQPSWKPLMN
Outline: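 Reporter transcripts were quantified by RT-PCR with fluorescent primer extension and capillary electrophoresis after 24 h chemical exposure. Cells: transiently transfected HepG2 carrying cis-regulated reporter constructs; data fitted bidirectionally relative to DMSO.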

[11] = ATG_NFI_CIS: Attagene CIS-FACTORIAL HepG2 Assay for human Nuclear Factor I (NFI) (AID 2282989); conditions: HepG2 cis-regulatory reporter, NFI response element transcription; actives raise or lower the signal
Outline: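 Transient MRTU transfection of HepG2 → 24 h chemical dosing → total RNA, oligo(dT) RT → PCR, 6-FAM primer extension, HpaI cut → capillary electrophoresis. Endpoint fitted bidirectionally relative to DMSO.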

[12] = biological target: Myc proto-oncogene protein (Homo sapiens) (UniProt P01106); test: ATG_Myc_CIS: Attagene CIS-FACTORIAL HepG2 Assay for human Myelocytomatosis (Myc) Proto-Oncogene Transcription Factor (AID 2282990); conditions: HepG2, Attagene cis-reporter transcription factor activity; actives raise or lower the signal
Outline: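 Cells of the HepG2 human liver line bear multiple cis-driven reporter transcription units. Reporter mRNA after 24 h exposure is reverse-transcribed, amplified, labelled and resolved by capillary electrophoresis, with gain- or loss-of-signal fitting relative to DMSO.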

[13] = ATG_NRF2_ARE_CIS: Attagene CIS-FACTORIAL HepG2 Assay for human Nuclear Factor Erythroid 2 Related Factor 2 (NFR2) response to Antioxidant Response Elements (ARE) (AID 2282992); conditions: HepG2 Attagene ARE/NRF2 reporter, transcription factor activity; actives raise or lower the signal
Outline: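 Endogenous transcription factor activity read out as reporter transcript levels (RT-PCR plus capillary electrophoresis, fluorescence) in transiently transfected HepG2 cells. Measured at 24 h after dosing; gain or loss of signal fitted versus DMSO.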

[14] = biological target: Cellular tumor antigen p53 (Homo sapiens) (UniProt P04637); test: ATG_p53_CIS: Attagene CIS-FACTORIAL HepG2 Assay for human p53 Transcription Factor (AID 2282994); conditions: HepG2 p53 cis-element reporter, Attagene mRNA; actives raise or lower the signal
Cellular tumor antigen p53 (Homo sapiens), sequence (P04637 whole entry, looked up): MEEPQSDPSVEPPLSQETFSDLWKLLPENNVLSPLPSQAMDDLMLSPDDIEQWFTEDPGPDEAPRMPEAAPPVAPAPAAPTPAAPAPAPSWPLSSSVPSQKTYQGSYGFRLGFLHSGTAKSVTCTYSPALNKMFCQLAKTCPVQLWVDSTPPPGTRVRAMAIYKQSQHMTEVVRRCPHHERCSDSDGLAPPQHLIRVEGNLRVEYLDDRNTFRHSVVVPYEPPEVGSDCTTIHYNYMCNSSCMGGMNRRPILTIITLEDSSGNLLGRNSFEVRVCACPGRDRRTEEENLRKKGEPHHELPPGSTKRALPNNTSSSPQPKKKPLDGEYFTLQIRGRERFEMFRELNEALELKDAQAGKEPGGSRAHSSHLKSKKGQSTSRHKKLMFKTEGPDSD
Outline: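 Endogenous p53 activity read in transiently transfected HepG2 from a cis-element-driven reporter transcript after 24 h exposure. RNA reverse-transcribed, PCR-amplified, fluorescently labelled and sized by capillary electrophoresis; gain or loss fitted against DMSO baseline.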

[15] = biological target: Transcription factor Sp1 (Homo sapiens) (UniProt P08047); test: ATG_Sp1_CIS: Attagene CIS-FACTORIAL HepG2 Assay for human Specificity Protein 1 (Sp1) (AID 2282961); conditions: HepG2 Sp1 cis-reporter transcription, actives raise or lower the signal
Transcription factor Sp1 (Homo sapiens), sequence (P08047 whole entry, looked up): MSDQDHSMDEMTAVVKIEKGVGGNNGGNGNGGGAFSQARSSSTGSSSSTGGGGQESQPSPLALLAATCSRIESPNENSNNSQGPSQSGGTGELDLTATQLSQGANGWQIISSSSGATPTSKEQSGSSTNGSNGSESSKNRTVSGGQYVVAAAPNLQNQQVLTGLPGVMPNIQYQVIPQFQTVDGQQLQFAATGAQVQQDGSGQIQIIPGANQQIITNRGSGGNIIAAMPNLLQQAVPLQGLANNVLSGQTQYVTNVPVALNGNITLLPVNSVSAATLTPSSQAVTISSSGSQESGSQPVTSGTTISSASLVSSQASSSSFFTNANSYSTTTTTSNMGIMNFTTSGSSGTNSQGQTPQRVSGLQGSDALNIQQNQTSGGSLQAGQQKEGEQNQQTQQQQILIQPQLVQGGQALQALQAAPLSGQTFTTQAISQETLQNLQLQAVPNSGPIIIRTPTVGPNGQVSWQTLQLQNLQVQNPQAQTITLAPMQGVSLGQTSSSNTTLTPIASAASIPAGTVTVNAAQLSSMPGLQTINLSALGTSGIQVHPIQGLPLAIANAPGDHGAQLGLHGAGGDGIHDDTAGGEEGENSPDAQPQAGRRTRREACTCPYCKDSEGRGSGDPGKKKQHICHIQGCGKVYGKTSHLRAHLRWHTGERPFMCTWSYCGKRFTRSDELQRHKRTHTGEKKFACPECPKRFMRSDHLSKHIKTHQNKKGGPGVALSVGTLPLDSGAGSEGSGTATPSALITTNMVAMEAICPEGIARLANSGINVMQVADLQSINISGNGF
Outline: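 Chemicals are dosed onto HepG2 cells transfected with multiple cis-promoter reporter constructs, and after 24 h reporter RNA is reverse-transcribed, PCR-amplified and resolved by capillary electrophoresis for fluorescence quantitation; activity is scored up or down against DMSO.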

[16] = biological target: Signal transducer and activator of transcription 3 (Homo sapiens) (UniProt P40763); test: ATG_STAT3_CIS: Attagene CIS-FACTORIAL HepG2 Assay for human Signal Transducer and Activator of Transcription 3 (STAT3) (AID 2282963); conditions: HepG2, Attagene cis-factorial STAT3 reporter transcription; actives raise or lower the signal
Outline: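 Cis-factorial format: endogenous transcription factors in HepG2 drive transfected reporter units. After 24 h treatment, reporter RNA was reverse-transcribed, amplified, FAM-labelled and HpaI-digested before CE analysis; activity scored in both directions against DMSO.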

[17] = ATG_VDRE_CIS: Attagene CIS-FACTORIAL HepG2 Assay for human Vitamin D Receptor Element (VDRE) (AID 2282968); conditions: HepG2 VDRE cis-reporter transcription, actives raise or lower the signal
Outline: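 Measures endogenous factor activity through cis-element-driven reporter transcripts in transiently transfected HepG2. Cells are treated 24 h; reporter mRNA is quantified by RT-PCR and capillary electrophoresis; fitting is bidirectional.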

[18] = ATG_M_06_TRANS: Attagene TRANS-FACTORIAL HepG2 Assay for M06 Transcription Factor (Internal Marker) (AID 2282983; active = hit-call score of the fitted dose curve at least 0.9, where 1 is the maximum); conditions: HepG2 Attagene TRANS M06 internal marker reporter
Outline: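 Read-out: fluorescent reporter cDNA fragments resolved by capillary electrophoresis after RT-PCR and HpaI cut. Source cells were HepG2 carrying transfected multi-reporter GAL4 constructs, dosed 24 h. Increase over DMSO control analysed.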

[19] = biological target: Transcriptional activator Myb (Homo sapiens) (UniProt P10242); test: ATG_Myb_CIS: Attagene CIS-FACTORIAL HepG2 Assay for human Myeloblastosis (Myb) Proto-Oncogene Transcription Factor (AID 2282986); conditions: HepG2 Attagene CIS-FACTORIAL Myb reporter transcription; actives raise or lower the signal
Transcriptional activator Myb (Homo sapiens), sequence (P10242 whole entry, looked up): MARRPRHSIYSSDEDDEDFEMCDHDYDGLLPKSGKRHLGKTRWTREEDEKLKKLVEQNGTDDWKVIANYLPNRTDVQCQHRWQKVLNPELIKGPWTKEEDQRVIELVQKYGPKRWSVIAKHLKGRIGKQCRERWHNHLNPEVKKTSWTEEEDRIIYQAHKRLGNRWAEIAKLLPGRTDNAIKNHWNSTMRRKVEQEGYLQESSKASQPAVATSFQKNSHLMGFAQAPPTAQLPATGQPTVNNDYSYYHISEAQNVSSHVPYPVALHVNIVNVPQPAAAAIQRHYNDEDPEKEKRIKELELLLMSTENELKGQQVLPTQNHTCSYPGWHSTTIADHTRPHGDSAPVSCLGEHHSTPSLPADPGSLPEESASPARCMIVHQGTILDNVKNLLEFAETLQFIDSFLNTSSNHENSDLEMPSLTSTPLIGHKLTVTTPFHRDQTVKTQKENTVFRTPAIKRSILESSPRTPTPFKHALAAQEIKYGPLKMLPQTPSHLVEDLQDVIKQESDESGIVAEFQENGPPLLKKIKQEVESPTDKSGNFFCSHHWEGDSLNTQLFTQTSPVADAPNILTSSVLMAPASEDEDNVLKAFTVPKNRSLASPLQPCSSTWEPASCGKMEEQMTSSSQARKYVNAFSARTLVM
Outline: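 Using HepG2 liver cells bearing transiently transfected cis-promoter reporter constructs, the assay measures induction or loss of reporter mRNA after 24 hours of dosing. Detection used fluorescently labeled RT-PCR products separated by capillary electrophoresis.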

[20] = biological target: Cellular tumor antigen p53 (Homo sapiens) (UniProt P04637); test: TOX21_p53_BLA_p2_ratio: Tox21 HCT-116 p53 Agonism Beta-lactamase Assay, Ratio, Phase 2 (AID 2283592; active = hit-call score of the fitted dose curve at least 0.9, where 1 is the maximum)
Outline: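 Readout: blue/green (460/530 nm) FRET emission ratio after 2 h CCF4-AM loading at room temperature, excitation 405 nm. HCT116 p53 bla cells, 16 h compound exposure at 37C, 5% CO2; agonist direction fitted against DMSO baseline.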

Measured: AC50

Cc1ccnc(N)c1
active: [4] 76.7 µM | [7] 44.6 µM | [13] 66.8 µM
not listed: [15] | [16] | [17] | [18] | [19] | [20]
inactive: all other assays above

CCOc1ccc2c(c1)C(C)CC(C)(C)N2 (centres undefined)
active: [17] 34 µM
not listed: [7] | [10] | [14] | [20]
inactive: all other assays above

C=C(C)C(=O)OCCCCCC
active: [7] 26.5 µM
not listed: [3] | [8] | [19]
inactive: all other assays above

[O-][n+]1ccc(Cl)cc1
inactive: all assays above

CCCCCCC1CCC(=O)O1 (centres undefined)
not listed: [3] | [8] | [18] | [19]
inactive: all other assays above

O=C1CCCCCCCCCCCCCC1
active: [6] 62.1 µM | [7] 9.14 µM | [15] 47.6 µM | [13] 32.6 µM
not listed: [2] | [9] | [12]
inactive: all other assays above

Sc1nc2ccccc2s1
active: [7] 80.6 µM | [13] 100 µM
not listed: [15]
inactive: all other assays above

C=CCOCC(CC)(CO)COCC=C
active: [7] 47.1 µM
inactive: all other assays above

From PubChem BioAssay (EPA / NIEHS)
